Six1-Eya2 blk – Six1/Eya2 interaction inhibition. AlphaScreen GST-Six1/His-Eya2 binding, biochemical; stronger effect = lower value. actives 0.56% (n = 360,000). activity change, % (concentration not given with the values). Q15475+O00167; in the data active = activity change below about -65%; inconclusive = mostly about -30% to -63%; also: % is scaled to controls: 0 for no effect and ±100 for the full control effect
Target sequence (O00167 whole entry, looked up): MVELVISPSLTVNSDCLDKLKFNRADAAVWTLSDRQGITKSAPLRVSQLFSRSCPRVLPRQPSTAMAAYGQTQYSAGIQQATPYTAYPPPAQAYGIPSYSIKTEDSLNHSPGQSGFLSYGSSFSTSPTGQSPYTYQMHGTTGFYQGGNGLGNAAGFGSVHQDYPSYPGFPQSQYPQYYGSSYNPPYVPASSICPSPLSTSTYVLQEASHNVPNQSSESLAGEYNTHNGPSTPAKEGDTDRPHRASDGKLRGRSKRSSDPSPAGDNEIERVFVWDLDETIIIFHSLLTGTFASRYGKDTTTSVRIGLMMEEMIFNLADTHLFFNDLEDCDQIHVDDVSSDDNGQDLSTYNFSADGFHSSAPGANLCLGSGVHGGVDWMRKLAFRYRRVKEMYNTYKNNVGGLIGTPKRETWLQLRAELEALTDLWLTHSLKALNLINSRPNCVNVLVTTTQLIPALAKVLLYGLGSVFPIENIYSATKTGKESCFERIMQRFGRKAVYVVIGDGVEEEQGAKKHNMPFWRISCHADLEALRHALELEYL
Target sequence (Q15475 whole entry, looked up): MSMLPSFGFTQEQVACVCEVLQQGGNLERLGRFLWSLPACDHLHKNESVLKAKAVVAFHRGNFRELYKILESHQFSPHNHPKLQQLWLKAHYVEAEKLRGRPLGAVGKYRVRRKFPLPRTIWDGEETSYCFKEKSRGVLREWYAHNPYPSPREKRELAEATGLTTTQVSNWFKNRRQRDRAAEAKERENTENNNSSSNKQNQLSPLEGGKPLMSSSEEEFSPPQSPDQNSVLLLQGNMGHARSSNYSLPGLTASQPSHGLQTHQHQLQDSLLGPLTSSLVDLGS
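Homogeneous AlphaScreen proximity assay pairing GST-Six1 with His-tagged Eya2 (added as 5X mix: 250 nM and 500 nM) in 50 mM Tris pH 8.0, 300 mM NaCl, 1 mM TCEP. Glutathione donor and nickel acceptor beads; 1 h, 37 °C, dark.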
Gal4-VP16 FLuc – inhibits Gal4-VP16 luciferase reporter, ROR gamma counter-screen; actives 3.5% (n = 310,000); Drosophila S2 Gal4-VP16 UAS-luciferase, luminescence, 20 h; Potency, µM (series often up to 53.6 µM), for the others: top-dose activity, negative = inhibition, most hits filed as inhibitors;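 also: Gal4-VP16 expression switched on by copper sulfate through the metallothionein promoter; potency is read from the fitted curve at half-maximal effect; % is scaled to controls: 0 for no effect and ±100 for the full control effect; nearly all actives have a fitted effect of over 50% in size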
RORgamma inh – inhibitors of mouse ROR gamma transcriptional activity. P51450. Drosophila S2 Gal4-RORgamma UAS-luciferase reporter, 20 h. Potency, µM (titrated, usually from 53.6 µM), inactives show top-dose activity change, negative = inhibition, actives largely listed as inhibitors. actives 5.4% (n = 310,000). AID 2551; also: potency is read from the fitted curve at half-maximal effect; % is scaled to controls: 0 for no effect and ±100 for the full control effect; nearly all actives have a fitted effect of over 60% in size
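Stably transfected Drosophila Schneider cells are the test system, with ROR gamma fused to Gal4 and luciferase under UAS control; luminescence is read after 20 hr of 700 uM copper sulfate induction at ambient temperature.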
CtBP-E1A inh – CtBP/E1A binding inhibition; actives 0.49% (n = 340,000); AlphaScreen GST-E1A/His-CtBP binding, 1536-well; stronger effect = lower value; AID 651724; activity change, % (test concentration not listed); in the data active = activity change below about -65%; inconclusive = mostly about -30% to -63%; also: % is scaled to controls: 0 for no effect and ±100 for the full control effect
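Protein mix (5X: 125 nM each GST-E1A, His-CtBP) was incubated with pinned compound 2 h at 37 deg C in dark, in 50 mM Tris pH 8.0 buffer with 300 mM NaCl. Glutathione donor and nickel acceptor beads followed; AlphaScreen signal read after 1 h.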
CBFb RUNX1 block – inhibitors of human CBF-beta and RUNX1 interaction; AlphaScreen CBFb-His/RUNX1-biotin binding, biochemical; Potency, µM (titrated, usually from 59.8 µM), inactives show at the highest dose activity, negative = inhibition, actives largely listed as inhibitors; 230,000 tested, under 10 active; AID 1477; also: % of control where 0% means no effect
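Interaction loss through any mechanism counts as activity. Pre-formed complex of His-CBF-beta and biotin-RUNX1 (30 nM apiece) is incubated with compound 15 min, then with 50 ng nickel and 50 ng streptavidin beads for 90 min before AlphaScreen detection.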
MBNL1-CUG inh – inhibitors of human MBNL1 binding to CUG repeat RNA | Q9NR56 | TR-FRET MBNL1-His/biotin-(CUG)12 binding, 665/545 ratio | Potency, µM (series often up to 57.5 µM), for the others: at the top dose activity change, negative = inhibition, most hits filed as inhibitors | actives 0.036% (n = 280,000); active = well fitted inhibition curve with a large enough effect in the signal ratio, with a control signal flat, not every such curve was filed as active; inconclusive = small, poorly fitted or top-dose-only effect, or effect the other way, or a change in a side signal; inactive = no such curve, though single readings can be large or run the other way; the % refers to the signal ratio; also: potency is read from the fitted curve at half-maximal effect; % is scaled to controls: 0 for no effect and ±100 for the full control effect
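Compound titration spanned 92 nM–58 uM against the MBNL1-His/biotin-(CUG)12 complex. After 60 min at room temperature with 5 nM streptavidin-XL665 and 0.055 ng/ul terbium anti-His, ratiometric 665/545 nm emission (Ex 340 nm) normalized to controls.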
An asterisk follows results filed as active; ? = inconclusive; . = no result given; [ ] = dose if it differs, or a comment. Sampled rows, rich in hits. Any-hit rate of the full collection: about 5.5%. Unless noted, calls follow the shape of the dose curve; as a rule, active = well fitted curve in the direction sought with a large enough effect; inconclusive = small, poorly fitted or top-dose-only effect, or another doubt; inactive = no such curve, though single readings can be large; an effect the other way counts as inactive or inconclusive.

SMILES	Six1-Eya2 blk	Gal4-VP16 FLuc	RORgamma inh	CtBP-E1A inh	CBFb RUNX1 block	MBNL1-CUG inh
O=C(CSc1nnc(NC(=O)c2ccccc2F)s1)NCC1CCCO1 (stereo unspecified)	7	-5%	-16%	4	.	-3%
CCOc1cc(C(=O)NCc2ccc(-c3nc4ccccc4o3)cc2)cc(OCC)c1OCC	4	12%	8%	11	1%	-9%
CCN(CC)CCCC(C)Nc1nc(C)cc(Nc2ccc3nc(C)cc(N)c3c2)n1 (stereo unspecified)	.	-14%	-14%	.	-3%	.
COC(=O)CN1C(C)=Nc2ccc(C)cc2C1c1ccccc1 (stereo unspecified)	4	-7%	0%	-1	1%	-5%
O=[N+]([O-])c1cccc(/C=N/n2c(COc3ccccc3)n[nH]c2=S)c1	-10	?	13µM*	-19	-14%	0%
COc1cccc(NC(=S)N/N=C2\CC(C)(C)Oc3ccc(O)cc32)c1	-23	4.5µM*	7.1µM*	.	?	0%
Cc1ccc(NC(=S)Nc2ccc(C(C)C)cc2)cc1S(=O)(=O)N1CCCCCC1	-16	4.5µM*	3.2µM*	-2	-2%	-10%
CCOC(=O)C(Oc1ccc2c(-c3ccccc3)cc(=O)oc2c1C)c1ccccc1 (stereo unspecified)	1	-2%	8%	12	1%	?
O=C(c1cccnc1)c1ncc(C(F)(F)F)cc1Cl	-1	0%	9%	.	.	-1%
N=c1c2c(ncn1Cc1ccco1)Oc1ccc3ccccc3c1C2c1ccccc1 (stereo unspecified)	-24	-16%	-27%	-7	-1%	.
CCCCN(CC)S(=O)(=O)c1ccc(C(=O)Nc2nnc(CSC)o2)cc1	-9	1µM*	0.71µM*	-19	-11%	-10%
O=C(Oc1ccc(C(=S)N2CCOCC2)cc1)c1ccc(Br)cc1	-89*	-4%	25%	8	3%	12%
COc1ccc(OC)c(/C=N/NC(=S)NCCc2ccccc2)c1	-13	11µM*	40µM*	-14	.	-7%
O=c1[nH]c2ccccc2nc1NCc1ccccc1	-3	11%	29%	-21	.	22%
O=C(CSc1nnc(-c2ccc(F)cc2)o1)NC1CCCC1	11	24%	18%	-7	.	-5%
CCC(C)c1ccccc1NC(=O)c1cc(C)no1 (stereo unspecified)	-18	-14%	23%	-5	.	-10%
CNC(=O)c1[nH]cnc1C(=O)NCC(=O)OC(C)(C)C	1	-1%	-24%	3	.	-9%
Cc1ccc(-c2cc(-c3n[nH]c(=S)n3C)c3ccccc3n2)cc1	-5	-14%	1.3µM*	-1	.	17%
CCc1nnc(NC(=O)c2nc(Cl)ccc2Cl)s1	-19	13%	?	-11	.	0%
CCOc1ccc(-c2c(C(=O)N/N=C/c3ccc(C)o3)nnn2-c2nonc2N)cc1	-1	10µM*	5.6µM*	0	.	6%
O=C(NNC1=Nc2cc([N+](=O)[O-])ccc2OC1)c1ccccc1Cl	2	-19%	1µM*	2	7%	.
CCOc1cccc(C=NCCc2ccc(OC)c(OC)c2)c1O	1	-14%	?	.	.	3%
NCC(=O)Nc1ccc(Cl)cc1C(=O)c1ccc[nH]1	-81*	-5%	38%	.	?	-5%
CC(C)NS(=O)(=O)c1ccc(NC(=S)NC(=O)c2ccc(-c3ccccc3)cc2)cc1	-6	?	7.1µM*	-4	-6%	2%
COC(=O)c1ccc(NC(=S)NC2CC3CCC2C3)cc1 (stereo unspecified)	2	?	11µM*	2	-2%	-14%
SMILES	Six1-Eya2 blk	Gal4-VP16 FLuc	RORgamma inh	CtBP-E1A inh	CBFb RUNX1 block	MBNL1-CUG inh
CCCCCNC(=O)C(c1ccc(-c2ccccc2)cc1)n1c(=O)c(-c2cc3ccccc3[nH]2)nc2ccccc21 (stereo unspecified)	3	.	.	16	.	.
OCCN(Cc1ccccc1)C(=S)NC1CCCCC1	12	-2%	?	6	10%	-4%
COc1ccc2c(c1)c(=O)oc1cc(OCC(=O)N3CCC(C)CC3)ccc12	?	-23%	-25%	?	-30%	?
CCCN1CNC(=S)N(c2cccc(C)c2C)C1	4	?	10µM*	2	4%	-3%
COc1ccc(OC)c(C(=O)N/N=C/c2ccccn2)c1	1	1%	27%	.	.	?
CCCCN(C)S(=O)(=O)c1ccc(C(=O)Nc2nnc(C3=COCCO3)o2)cc1	-2	1.8µM*	0.71µM*	-17	-18%	2%
CN(C)c1ccc(NC2=C(Cl)C(=O)c3ccccc3C2=O)cc1	?	?	16µM*	-20	.	?
C/C(=N\NC(=O)c1csc(C)c1C)c1ccc(Cl)s1	-3	-3%	-7%	1	-19%	-6%
O=C(N/N=C/c1cccs1)c1n[nH]c2c1CCCC2	-6	7.9µM*	5µM*	10	-1%	?
O=C(CSc1ccc(-c2ccccn2)nn1)NCc1ccccc1	-76*	-6%	-13%	?	.	-16%
N#C/C(=C\Nc1ccc2c(c1)OCCO2)c1nc(-c2ccccc2)cs1	-1	-4%	15%[10 µM]	.	10%	.
O=c1c2cc(N3CCOCC3)ccc2[nH]c(=S)n1Cc1ccccn1	-5	?	7.9µM*	4	?	28%
CCc1nnc(NC(=O)C2Cc3ccccc3CN2S(=O)(=O)c2c(C)c(C)cc(C)c2C)s1 (stereo unspecified)	-16	-13%	11µM*	-25	-3%	4%
O=C(c1ccccc1)c1coc2c1C(=O)c1ccccc1C2=O	3	?	18µM*	10	?	?
CNS(=O)(=O)c1cccc(C(=O)OCC(=O)Nc2ccc(-c3nc4ccc(C)cc4s3)cc2)c1	1	?	0.22µM*	9	-2%	12%
CC1CCCCC1NC(=S)NC(=O)c1ccccc1Br (stereo unspecified)	4	5µM*	2.8µM*	0	-6%	-1%
Cc1ccc(-n2ncc3c(NNC(=O)c4ccco4)ncnc32)cc1C	-5	7.1µM*	3.5µM*	-17	.	2%
O=C1CCCCC1(c1ccccc1)c1ccccc1	6	.	.	-2	.	.
CC(=O)NC(c1cccc([N+](=O)[O-])c1)c1ccc2cccnc2c1O (stereo unspecified)	-69*	2µM*	1.4µM*	-92*	.	?
Cc1ccccc1N(CC(=O)N1CCN(Cc2ccccc2)CC1)S(C)(=O)=O	-3	.	.	2	.	.
CCOC(=O)CCN1C(=O)[C@H]2[C@H]3[C@H](O)[C@H](O)C/C(=N/OC/C=C(\C)CCC=C(C)C)[C@@H]3CC[C@@H]2C1=O	.	-8%[10 µM]	11%[10 µM]	.	4%[13.1 µM]	.
O=C(c1ccc(S(=O)(=O)N2CCCCCC2)cc1)N1CCN(c2ccccc2F)CC1	-1	.	.	2	.	.
